Measured values as given in ChEMBL document CHEMBL2218924, “A broad activity screen in support of a chemogenomic map for kinase signalling research and drug discovery” (Biochem J, 2013).

Columns and labels:
[1] = target: BDNF/NT-3 growth factors receptor (Homo sapiens) (UniProt Q16620); settings: at 10 µM
[2] = target: T1, Tyrosine-protein kinase TXK (Homo sapiens) (UniProt P42681); settings: at 1 µM
T1 sequence (whole entry): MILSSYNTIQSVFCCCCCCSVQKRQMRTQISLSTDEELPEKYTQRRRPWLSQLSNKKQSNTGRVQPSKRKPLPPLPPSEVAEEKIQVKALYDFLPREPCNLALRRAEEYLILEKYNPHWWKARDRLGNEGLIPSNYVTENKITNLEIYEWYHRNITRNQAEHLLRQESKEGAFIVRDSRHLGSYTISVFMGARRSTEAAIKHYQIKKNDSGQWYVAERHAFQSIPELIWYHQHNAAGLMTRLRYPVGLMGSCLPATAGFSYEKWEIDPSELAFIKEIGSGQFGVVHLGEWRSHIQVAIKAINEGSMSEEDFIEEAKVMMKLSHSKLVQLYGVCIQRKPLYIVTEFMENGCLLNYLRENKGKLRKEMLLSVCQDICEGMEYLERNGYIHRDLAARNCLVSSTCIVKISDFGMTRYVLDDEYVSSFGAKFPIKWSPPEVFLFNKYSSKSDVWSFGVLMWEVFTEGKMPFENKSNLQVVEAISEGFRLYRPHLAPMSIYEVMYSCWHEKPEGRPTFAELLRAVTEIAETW

[3] = target: T1, Tyrosine-protein kinase TXK (Homo sapiens); settings: at 10 µM
[4] = target: T2, Serine/threonine-protein kinase ULK2 (Homo sapiens) (UniProt Q8IYT8); settings: at 1 µM
T2 sequence (whole entry): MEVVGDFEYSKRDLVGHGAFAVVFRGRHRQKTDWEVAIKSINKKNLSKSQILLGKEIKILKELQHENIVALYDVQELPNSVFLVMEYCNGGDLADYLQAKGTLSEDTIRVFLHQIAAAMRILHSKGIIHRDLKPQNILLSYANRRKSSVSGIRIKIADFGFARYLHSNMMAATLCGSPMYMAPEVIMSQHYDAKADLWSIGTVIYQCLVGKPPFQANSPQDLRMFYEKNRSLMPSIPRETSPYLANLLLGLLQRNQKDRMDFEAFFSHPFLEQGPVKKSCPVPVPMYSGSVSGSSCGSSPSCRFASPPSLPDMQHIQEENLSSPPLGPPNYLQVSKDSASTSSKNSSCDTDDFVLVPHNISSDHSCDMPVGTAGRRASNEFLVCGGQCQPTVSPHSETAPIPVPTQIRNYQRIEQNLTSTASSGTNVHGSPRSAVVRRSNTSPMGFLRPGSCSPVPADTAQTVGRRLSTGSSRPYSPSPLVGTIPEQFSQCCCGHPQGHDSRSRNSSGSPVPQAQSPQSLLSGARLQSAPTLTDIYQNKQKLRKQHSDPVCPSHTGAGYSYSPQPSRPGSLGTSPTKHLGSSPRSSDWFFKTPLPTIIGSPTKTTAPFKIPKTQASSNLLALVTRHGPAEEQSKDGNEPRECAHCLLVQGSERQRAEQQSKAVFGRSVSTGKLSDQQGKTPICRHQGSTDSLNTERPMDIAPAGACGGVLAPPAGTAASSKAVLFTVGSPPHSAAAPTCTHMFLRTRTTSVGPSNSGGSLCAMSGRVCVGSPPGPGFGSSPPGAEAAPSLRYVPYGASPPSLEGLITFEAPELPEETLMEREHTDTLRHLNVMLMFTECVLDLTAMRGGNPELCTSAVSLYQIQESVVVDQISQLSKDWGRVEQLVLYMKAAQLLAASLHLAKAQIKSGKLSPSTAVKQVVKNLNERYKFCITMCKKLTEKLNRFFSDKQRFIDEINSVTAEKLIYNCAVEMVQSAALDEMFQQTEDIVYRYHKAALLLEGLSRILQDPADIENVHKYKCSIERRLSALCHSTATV

[5] = target: T2, Serine/threonine-protein kinase ULK2 (Homo sapiens); settings: at 10 µM
[6] = target: T3, Serine/threonine-protein kinase ULK3 (Homo sapiens) (UniProt Q6PHR2); settings: at 1 µM
T3 sequence (whole entry): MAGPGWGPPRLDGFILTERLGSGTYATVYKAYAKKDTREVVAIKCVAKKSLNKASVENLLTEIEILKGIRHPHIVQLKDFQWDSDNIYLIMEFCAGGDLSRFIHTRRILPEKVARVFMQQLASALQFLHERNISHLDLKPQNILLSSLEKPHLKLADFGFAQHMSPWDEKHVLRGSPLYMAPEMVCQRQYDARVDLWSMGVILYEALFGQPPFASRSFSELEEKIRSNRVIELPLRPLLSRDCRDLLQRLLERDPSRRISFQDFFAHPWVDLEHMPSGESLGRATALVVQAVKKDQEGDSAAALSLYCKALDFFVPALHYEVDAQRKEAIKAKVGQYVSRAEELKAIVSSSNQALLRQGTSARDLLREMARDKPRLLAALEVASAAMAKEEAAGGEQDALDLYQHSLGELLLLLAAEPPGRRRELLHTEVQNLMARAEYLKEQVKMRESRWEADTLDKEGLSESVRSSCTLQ

[7] = target: T3, Serine/threonine-protein kinase ULK3 (Homo sapiens); settings: at 10 µM
[8] = target: Serine/threonine-protein kinase VRK2 (Homo sapiens) (UniProt Q86Y07); settings: at 1 µM
[9] = target: Serine/threonine-protein kinase WNK2 (Homo sapiens) (UniProt Q9Y3S1); settings: at 1 µM;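 further: residual WNK2 kinase activity expressed as percent of uninhibited control, assayed in MOPS buffer at pH 7.0 containing EDTA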
[10] = target: Serine/threonine-protein kinase VRK2 (Homo sapiens) (UniProt Q86Y07); settings: at 10 µM

BDNF/NT-3 growth factors receptor (Homo sapiens), sequence (Q16620 32-822 limits assumed): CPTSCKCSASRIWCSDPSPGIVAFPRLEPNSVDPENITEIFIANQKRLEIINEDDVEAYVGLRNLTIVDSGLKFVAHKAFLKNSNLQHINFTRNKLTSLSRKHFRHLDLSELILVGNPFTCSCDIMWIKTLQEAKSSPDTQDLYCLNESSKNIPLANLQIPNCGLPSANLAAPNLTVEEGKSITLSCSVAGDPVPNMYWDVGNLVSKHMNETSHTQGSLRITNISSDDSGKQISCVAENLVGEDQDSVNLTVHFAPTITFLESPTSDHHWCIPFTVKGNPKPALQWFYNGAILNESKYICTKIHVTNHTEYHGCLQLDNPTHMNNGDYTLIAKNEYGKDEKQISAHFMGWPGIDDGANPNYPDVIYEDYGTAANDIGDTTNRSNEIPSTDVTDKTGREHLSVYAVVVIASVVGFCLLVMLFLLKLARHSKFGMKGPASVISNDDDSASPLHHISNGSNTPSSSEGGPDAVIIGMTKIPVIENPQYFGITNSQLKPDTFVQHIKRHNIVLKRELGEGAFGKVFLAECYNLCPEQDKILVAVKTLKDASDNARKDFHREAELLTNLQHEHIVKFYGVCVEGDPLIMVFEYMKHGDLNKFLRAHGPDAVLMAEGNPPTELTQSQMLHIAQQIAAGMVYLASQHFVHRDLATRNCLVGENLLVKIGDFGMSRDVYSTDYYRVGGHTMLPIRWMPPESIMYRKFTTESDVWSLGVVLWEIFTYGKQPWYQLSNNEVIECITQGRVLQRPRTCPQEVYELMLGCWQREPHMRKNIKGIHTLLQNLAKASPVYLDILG
Serine/threonine-protein kinase WNK2 (Homo sapiens), sequence (Q9Y3S1 whole entry): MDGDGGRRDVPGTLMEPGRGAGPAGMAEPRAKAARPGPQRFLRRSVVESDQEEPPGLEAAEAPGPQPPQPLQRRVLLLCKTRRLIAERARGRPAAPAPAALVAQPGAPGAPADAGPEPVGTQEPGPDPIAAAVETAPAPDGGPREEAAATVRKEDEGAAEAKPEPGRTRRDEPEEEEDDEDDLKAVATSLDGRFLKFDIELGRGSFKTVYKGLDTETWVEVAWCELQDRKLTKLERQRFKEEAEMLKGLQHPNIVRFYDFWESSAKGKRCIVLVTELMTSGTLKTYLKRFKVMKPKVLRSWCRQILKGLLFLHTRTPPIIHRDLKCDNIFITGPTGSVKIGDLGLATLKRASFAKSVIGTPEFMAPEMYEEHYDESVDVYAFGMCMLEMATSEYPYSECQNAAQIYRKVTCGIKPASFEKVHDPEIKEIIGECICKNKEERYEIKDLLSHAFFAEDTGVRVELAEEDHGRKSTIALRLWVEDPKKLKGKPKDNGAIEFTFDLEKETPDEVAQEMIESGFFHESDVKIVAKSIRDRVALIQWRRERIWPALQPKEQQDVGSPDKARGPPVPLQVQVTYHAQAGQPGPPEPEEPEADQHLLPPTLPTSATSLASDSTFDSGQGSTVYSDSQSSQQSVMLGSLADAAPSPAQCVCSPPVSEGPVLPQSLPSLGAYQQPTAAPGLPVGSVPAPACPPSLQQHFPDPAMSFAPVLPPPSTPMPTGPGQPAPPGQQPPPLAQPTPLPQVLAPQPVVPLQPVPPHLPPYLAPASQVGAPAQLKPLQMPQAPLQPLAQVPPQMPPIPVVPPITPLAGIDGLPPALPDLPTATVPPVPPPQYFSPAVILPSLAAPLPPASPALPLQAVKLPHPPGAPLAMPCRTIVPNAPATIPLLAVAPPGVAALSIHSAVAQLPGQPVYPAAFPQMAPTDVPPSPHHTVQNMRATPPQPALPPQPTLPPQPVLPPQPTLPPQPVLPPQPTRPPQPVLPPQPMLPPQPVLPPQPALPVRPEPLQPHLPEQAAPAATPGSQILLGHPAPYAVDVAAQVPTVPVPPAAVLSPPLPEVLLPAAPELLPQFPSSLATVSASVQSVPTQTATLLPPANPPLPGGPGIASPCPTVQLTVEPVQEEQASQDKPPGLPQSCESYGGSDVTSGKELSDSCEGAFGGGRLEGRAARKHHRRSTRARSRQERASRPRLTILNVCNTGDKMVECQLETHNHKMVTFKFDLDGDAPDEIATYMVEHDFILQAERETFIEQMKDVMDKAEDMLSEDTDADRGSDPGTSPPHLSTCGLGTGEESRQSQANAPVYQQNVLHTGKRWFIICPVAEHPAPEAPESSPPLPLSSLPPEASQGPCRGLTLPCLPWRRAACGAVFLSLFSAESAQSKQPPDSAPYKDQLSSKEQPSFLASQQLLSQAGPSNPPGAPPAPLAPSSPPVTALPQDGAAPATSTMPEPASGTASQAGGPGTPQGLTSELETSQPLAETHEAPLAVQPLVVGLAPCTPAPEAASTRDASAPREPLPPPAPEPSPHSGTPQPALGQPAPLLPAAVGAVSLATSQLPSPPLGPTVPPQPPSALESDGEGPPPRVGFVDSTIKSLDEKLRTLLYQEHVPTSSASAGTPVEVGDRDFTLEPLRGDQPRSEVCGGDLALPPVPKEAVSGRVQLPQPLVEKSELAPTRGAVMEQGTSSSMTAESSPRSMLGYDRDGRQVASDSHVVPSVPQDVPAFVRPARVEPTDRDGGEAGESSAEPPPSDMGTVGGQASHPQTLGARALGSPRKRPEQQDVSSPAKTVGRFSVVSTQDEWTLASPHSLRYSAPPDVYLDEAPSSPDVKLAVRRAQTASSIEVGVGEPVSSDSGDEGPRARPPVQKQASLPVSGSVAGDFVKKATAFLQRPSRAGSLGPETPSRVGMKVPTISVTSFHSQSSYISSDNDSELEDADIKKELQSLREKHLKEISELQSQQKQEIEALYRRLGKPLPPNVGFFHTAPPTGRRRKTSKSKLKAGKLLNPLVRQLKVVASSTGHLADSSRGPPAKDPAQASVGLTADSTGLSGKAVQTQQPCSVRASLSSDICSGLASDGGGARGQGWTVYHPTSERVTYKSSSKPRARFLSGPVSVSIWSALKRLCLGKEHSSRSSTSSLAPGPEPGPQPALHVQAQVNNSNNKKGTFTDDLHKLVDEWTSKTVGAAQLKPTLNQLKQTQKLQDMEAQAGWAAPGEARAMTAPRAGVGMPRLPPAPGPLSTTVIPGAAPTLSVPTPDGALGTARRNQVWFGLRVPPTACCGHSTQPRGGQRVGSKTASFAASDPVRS
Serine/threonine-protein kinase VRK2 (Homo sapiens), sequence (Q86Y07 whole entry): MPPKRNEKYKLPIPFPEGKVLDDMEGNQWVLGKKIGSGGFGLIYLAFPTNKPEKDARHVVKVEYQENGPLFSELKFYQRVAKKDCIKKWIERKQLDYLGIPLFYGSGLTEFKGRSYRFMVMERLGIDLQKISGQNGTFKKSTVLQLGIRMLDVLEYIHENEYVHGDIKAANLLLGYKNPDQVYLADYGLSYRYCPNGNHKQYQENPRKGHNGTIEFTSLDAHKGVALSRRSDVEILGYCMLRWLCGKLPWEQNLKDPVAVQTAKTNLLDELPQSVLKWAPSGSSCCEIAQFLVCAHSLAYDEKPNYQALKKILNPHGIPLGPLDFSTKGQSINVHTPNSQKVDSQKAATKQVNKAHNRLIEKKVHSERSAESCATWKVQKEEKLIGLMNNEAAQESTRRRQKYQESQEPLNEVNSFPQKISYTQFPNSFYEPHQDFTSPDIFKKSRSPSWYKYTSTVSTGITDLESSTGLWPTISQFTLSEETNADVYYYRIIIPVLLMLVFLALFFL

| Compound | residual activity [1] | residual activity [2] | residual activity [3] | residual activity [4] | residual activity [5] | residual activity [6] | residual activity [7] | residual activity [8] | residual activity [9] | residual activity [10] |
| --- | --- | --- | --- | --- | --- | --- | --- | --- | --- | --- |
| C[C@@H](N)[C@H]1CC[C@H](C(=O)Nc2ccncc2)CC1 | 99% | 100% | 94% | 85% | 39% | 95% | 68% | 96% (inactive) | 95% (inactive) |  |
| c1ccc(-c2n[nH]cc2-c2ccnc3ccccc23)nc1 |  |  | 64% |  | 97% | 100% | 98% | 95% (inactive) | 105% (inactive) | 67% |
| Cn1cc(/C=C2\C(=O)Nc3ccc(S(N)(=O)=O)cc32)c2ccccc21 | -12% | 75% | 47% | 43% | 24% | 19% | 4% | 114% (inactive) | 111% (inactive) | 93% |
| CCN(CC)CCCCN1c2ccccc2Oc2ccc(Cl)cc21 | 87% | 99% | 81% | 116% | 96% | 111% | 98% | 126% (inactive) | 122% (inactive) | 99% |
| Cc1cc(Nc2nc(-c3ccccc3)nc3ccccc23)n[nH]1 | 0% | 30% | 2% |  |  | 29% | 4% |  | 74% (inactive) |  |
| Cc1cncc2cccc(S(=O)(=O)N3CCCN(C(=O)CN)C[C@H]3C)c12 |  | 100% | 91% | 93% | 47% | 97% | 59% | 94% (inactive) |  | 66% |
| Cc1ccc(S(=O)(=O)/C=C/C#N)cc1 | 105% | 79% | 87% | 109% | 104% | 97% | 98% | 91% (inactive) | 94% (inactive) | 97% |
| COc1cc2ncnc(N3CCN(C(=O)Nc4ccc(Oc5ccccc5)cc4)CC3)c2cc1OC | 44% | 108% | 119% | 100% | 100% | 97% | 90% | 94% (inactive) | 84% (inactive) | 86% |
| CCC(=O)Nc1ccc2ncnc(Nc3cccc(Br)c3)c2c1 | 119% | 108% | 78% | 106% | 100% | 107% | 89% | 106% (inactive) | 99% (inactive) | 86% |
| CO[C@H]1C[C@@H]2CC[C@@H](C)[C@@](O)(O2)C(=O)C(=O)N2CCCC[C@H]2C(=O)O[C@H]([C@H](C)C[C@@H]2CC[C@@H](O)[C@H](OC)C2)CC(=O)[C@H](C)/C=C(\C)[C@@H](O)[C@@H](OC)C(=O)[C@H](C)C[C@H](C)/C=C/C=C/C=C/1C |  | 109% | 111% | 91% | 98% | 100% | 94% | 97% (inactive) | 96% (inactive) | 97% |
| c1ccc(-c2n[nH]c3c2oc2ccccc23)cc1 | -3% | 97% | 73% |  | 86% |  | 71% | 99% (inactive) | 114% (inactive) | 77% |
| COc1ccc(C(=O)Nc2sc3c(c2C(N)=O)CCCC3)cc1OC | 71% | 93% | 73% | 102% | 92% | 99% | 84% | 107% (inactive) | 104% (inactive) | 85% |
| Nc1cccc(-c2cc3c(Oc4cccc(O)c4)ncnc3[nH]2)c1 | 44% | 27% | 3% |  | 76% | 31% | 6% | 100% (inactive) | 88% (inactive) | 89% |
| COc1ccc(OC)c2c(=S)c3ccccc3[nH]c12 | 92% | 84% | 86% | 100% | 102% | 86% | 101% | 91% (inactive) | 86% (inactive) | 86% |
| O=c1c2ccccc2[nH]c(=S)n1CCN1CCC(=C(c2ccc(F)cc2)c2ccc(F)cc2)CC1 | 59% | 102% | 80% | 109% | 98% | 107% | 94% | 116% (inactive) | 113% (inactive) | 99% |
| CCOc1cc2ncnc(Nc3cccc(Br)c3)c2cc1OCC | 88% | 75% | 24% | 94% | 78% | 96% | 71% | 99% (inactive) | 102% (inactive) | 74% |
| O=C(Nc1cccc(Nc2nccc(Nc3cccc(C(F)(F)F)c3)n2)c1)C1CC1 | -5% | 60% | 15% | 101% | 88% | 97% | 66% | 93% (inactive) | 104% (inactive) | 85% |
| CN(C)CCCn1cc(C2=C(c3c[nH]c4ccccc34)C(=O)NC2=O)c2ccccc21 | 14% |  | 79% | 110% | 88% | 101% | 61% | 119% (inactive) | 120% (inactive) | 76% |
